Measurements: PubChem BioAssay (EPA / NIEHS)
Activity calls are given as the source filed them. How the source made its calls: active means hit-call score of the fitted dose curve at least 0.9, where 1 is the maximum; inactive means score below 0.9.

How the values were obtained:
Conditions in all cases: mRNA level, 48 h; actives raise or lower the signal
[1] = read-out: Cytochrome P450 3A4 (Homo sapiens) (UniProt P08684); assay: LTEA_HepaRG_CYP3A4: Life Technologies and Expression Analysis (LTEA) Assay for CYP3A4 using HepaRG (AID 2283487)
How it was run: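 Differentiated HepaRG cells, plated 48 h, then dosed 48 h in serum-free induction medium with 0.5% DMSO, 8 half-log concentrations up to 100 uM, duplicate. CYP3A4 mRNA by qRT-PCR, normalized to ACTB/GAPDH/POLR2A; bidirectional fit versus DMSO.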

[2] = read-out: DNA damage-inducible transcript 3 (DDIT3), DDIT3 (gene 1649); assay: LTEA_HepaRG_DDIT3: Life Technologies and Expression Analysis (LTEA) Assay for DNA damage-inducible transcript 3 (DDIT3) using HepaRG (AID 2283488)
How it was run: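 DDIT3 transcript was quantified by qRT-PCR with ACTB/GAPDH/POLR2A normalization after 48 h chemical treatment of differentiated HepaRG cells in 0.5% DMSO. Dosing was eight-point, half-log, top 100 uM, duplicate wells. Curves fitted bidirectionally versus DMSO.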

[3] = read-out: Pro-epidermal growth factor (Homo sapiens) (UniProt P01133); assay: LTEA_HepaRG_EGF: Life Technologies and Expression Analysis (LTEA) Assay for Epidermal growth factor (EGF) using HepaRG (AID 2283489)
How it was run: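 EGF transcript measured by Fluidigm TaqMan qRT-PCR with three housekeeping genes for normalization, 48 h after dosing HepaRG cultures in duplicate (top 100 uM, half-log steps, 0.5% DMSO vehicle). Gain or loss relative to DMSO fitted.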

[4] = read-out: Early growth response protein 1 (EGR1) transcription factor, EGR1 (gene 1958); assay: LTEA_HepaRG_EGR1: Life Technologies and Expression Analysis (LTEA) Assay for Early growth response protein 1 (EGR1) transcription factor using HepaRG (AID 2283490)
How it was run: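 HepaRG, 48 h exposure, 8-pt half-log series from 100 uM, 0.5% DMSO vehicle; EGR1 transcript by TaqMan qRT-PCR (Fluidigm array), housekeeping-normalized; bidirectional fit relative to DMSO baseline.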

[5] = read-out: Ezrin (EZR), EZR (gene 7430); assay: LTEA_HepaRG_EZR: Life Technologies and Expression Analysis (LTEA) Assay for Ezrin (EZR) using HepaRG (AID 2283491)
How it was run: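 EZR transcript levels came from Fluidigm qRT-PCR and were normalized to three housekeeping genes after 48 h chemical exposure of HepaRG cells. Dosing used an 8-point half-log series with a 100 uM top concentration in 0.5% DMSO, tested in duplicate; both directions were fitted versus vehicle.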

[6] = read-out: CYP3A5 (gene 1577); assay: LTEA_HepaRG_CYP3A5: Life Technologies and Expression Analysis (LTEA) Assay for CYP3A5 using HepaRG (AID 2283493)
How it was run: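 mRNA levels were quantified by qRT-PCR on Fluidigm arrays and normalized to three housekeeping genes. Differentiated HepaRG cells received 48 h exposure (top 100 uM, half-log steps, 0.5% DMSO vehicle, duplicate); bidirectional fitting versus DMSO.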

[7] = read-out: Fatty Acid-Binding Protein 1 (FABP1), FABP1 (gene 2168); assay: LTEA_HepaRG_FABP1: Life Technologies and Expression Analysis (LTEA) Assay for Fatty Acid-Binding Protein 1 (FABP1) using HepaRG (AID 2283494)
How it was run: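 qRT-PCR readout of FABP1 transcript (normalized to three housekeeping genes) after 48 h chemical exposure of HepaRG cells; eight concentrations, half-log steps, max 100 uM, 0.5% DMSO vehicle; gain or loss fitted relative to DMSO baseline.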

[8] = read-out: Cytochrome P450 4A22 (Homo sapiens) (UniProt Q5TCH4); assay: LTEA_HepaRG_CYP4A22: Life Technologies and Expression Analysis (LTEA) Assay for Cytochrome P450 4A22 (CYP4A22) using HepaRG (AID 2283495)
How it was run: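 Gene expression measured by qRT-PCR against three housekeeping genes (ACTB, GAPDH, POLR2A), with gain or loss fitted relative to 0.5% DMSO vehicle. HepaRG cultures received 48 h chemical treatment, top concentration 100 uM, half-log steps, duplicate wells.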

[9] = read-out: Cytochrome P450 7A1 (Homo sapiens) (UniProt P22680); assay: LTEA_HepaRG_CYP7A1: Life Technologies and Expression Analysis (LTEA) Assay for Cytochrome P450 7A1 (CYP7A1) using HepaRG (AID 2283496)
How it was run: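 HepaRG, 48 h exposure, 8-pt half-log series from 100 uM, 0.5% DMSO vehicle, duplicates. Readout: TaqMan qRT-PCR mRNA vs three housekeeping genes; bidirectional curve fit against DMSO baseline.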

[10] = read-out: Glutathione S-Transferase (GSTA2), GSTA2 (gene 2939); assay: LTEA_HepaRG_GSTA2: Life Technologies and Expression Analysis (LTEA) Assay for Glutathione S-Transferase (GSTA2) using HepaRG (AID 2283497)
How it was run: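 qRT-PCR readout of GSTA2 transcript, normalized to three housekeeping genes, fitted bidirectionally against 0.5% DMSO baseline. Differentiated HepaRG cells received compound for 48 h at 8 concentrations (top 100 uM, half-log steps).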

[11] = read-out: Glutamate-cysteine ligase catalytic (GCLC), GCLC (gene 2729); assay: LTEA_HepaRG_GCLC: Life Technologies and Expression Analysis (LTEA) Assay for Glutamate-cysteine ligase catalytic (GCLC) using HepaRG (AID 2283498)
How it was run: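 HepaRG, 48 h exposure, 8-pt half-log series from 100 uM, 0.5% DMSO vehicle; TaqMan qRT-PCR for GCLC mRNA, housekeeping-normalized; bidirectional curve fit vs DMSO baseline.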

[12] = read-out: growth arrest and DNA damage 45 (GADD45G), GADD45G (gene 10912); assay: LTEA_HepaRG_GADD45G: Life Technologies and Expression Analysis (LTEA) Assay for growth arrest and DNA damage 45 (GADD45G) using HepaRG (AID 2283499)
How it was run: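 GADD45G transcript level by qRT-PCR (housekeeping-normalized: ACTB, GAPDH, POLR2A) after 48 h chemical treatment of a single HepaRG lot in serum-free induction medium; eight-point half-log series up to 100 uM in 0.5% DMSO, duplicates, up- or down-regulation scored.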

[13] = read-out: Glutamate-cysteine ligase regulatory (GCLM), GCLM (gene 2730); assay: LTEA_HepaRG_GCLM: Life Technologies and Expression Analysis (LTEA) Assay for Glutamate-cysteine ligase regulatory (GCLM) using HepaRG (AID 2283500)
How it was run: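 GCLM expression quantified by qRT-PCR, normalized to three housekeeping genes, after 48 h chemical treatment of HepaRG cells in duplicate at 8 concentrations (top 100 uM, half-log steps, 0.5% DMSO). Changes fitted both directions against vehicle.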

[14] = read-out: Glutathione S-transferase M3 (GSTM3), GSTM3 (gene 2947); assay: LTEA_HepaRG_GSTM3: Life Technologies and Expression Analysis (LTEA) Assay for Glutathione S-transferase M3 (GSTM3) using HepaRG (AID 2283501)
How it was run: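 GSTM3 transcript levels came from Fluidigm TaqMan qRT-PCR normalized to three housekeeping genes, fitted in both directions against DMSO. HepaRG cultures received chemicals for 48 h in serum-free induction medium (0.5% DMSO), 8 half-log concentrations up to 100 uM, duplicate.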

[15] = read-out: Heat shock 70 kDa protein 1 (HSPA1A), gene 3303; assay: LTEA_HepaRG_HSPA1A: Life Technologies and Expression Analysis (LTEA) Assay for Heat shock 70 kDa protein 1 (HSPA1A) using HepaRG (AID 2283502)
How it was run: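 HSPA1A expression measured by qRT-PCR with ACTB/GAPDH/POLR2A normalization; curves fitted in both directions relative to DMSO vehicle. Exposure: 48 h in HepaRG cells, duplicate 8-point half-log series from 100 uM, 0.5% DMSO, serum-free induction medium.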

[16] = read-out: Hypoxia-inducible factor 1-alpha (Homo sapiens) (UniProt Q16665); assay: LTEA_HepaRG_HIF1A: Life Technologies and Expression Analysis (LTEA) Assay for Hypoxia-inducible factor 1 (HIF1A) Trancription factor using HepaRG (AID 2283503)
How it was run: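 HIF1A transcript level read by qRT-PCR (ACTB, GAPDH, POLR2A normalization) after 48 h chemical exposure of HepaRG cultures. Eight half-log concentrations, top 100 uM, 0.5% DMSO vehicle, duplicates; bidirectional curve fit against DMSO baseline.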

[17] = read-out: 3-Hydroxy-3-Methylglutaryl-CoA Synthase 2 (HMGCS2), HMGCS2 (gene 3158); assay: LTEA_HepaRG_HMGCS2: Life Technologies and Expression Analysis (LTEA) Assay for 3-Hydroxy-3-Methylglutaryl-CoA Synthase 2 (HMGCS2) using HepaRG (AID 2283504)
How it was run: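 Readout is HMGCS2 transcript by qRT-PCR, housekeeping-normalised (ACTB/GAPDH/POLR2A) and fitted bidirectionally against 0.5% DMSO. Differentiated HepaRG cells received chemicals 48 h, duplicate wells, eight half-log concentrations topping at 100 uM.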

[18] = read-out: HGF (gene 3082); assay: LTEA_HepaRG_HGF: Life Technologies and Expression Analysis (LTEA) Assay for Hepatocyte Growth Facto (HGF) using HepaRG (AID 2283505)
How it was run: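 HGF transcript was quantified by TaqMan qRT-PCR against three housekeeping genes after 48 h treatment of HepaRG cells. Exposure ran in duplicate over eight half-log steps topping at 100 uM in 0.5% DMSO vehicle.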

[19] = read-out: Insulin Like Growth Factor 1 (IGF1), IGF1 (gene 3479); assay: LTEA_HepaRG_IGF1: Life Technologies and Expression Analysis (LTEA) Assay for Insulin Like Growth Factor 1 (IGF1) using HepaRG (AID 2283506)
How it was run: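 Expression measured by TaqMan qRT-PCR on a Fluidigm array, with three housekeeping genes for normalisation, after 48 h treatment of HepaRG cells. Top concentration 100 uM with half-log steps, 0.5% DMSO vehicle, bidirectional fit.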

[20] = read-out: Intercellular Adhesion Molecule 1 (ICAM1), ICAM1 (gene 3383); assay: LTEA_HepaRG_ICAM1: Life Technologies and Expression Analysis (LTEA) Assay for Intercellular Adhesion Molecule 1 (ICAM1) using HepaRG (AID 2283507)
How it was run: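 ICAM1 transcript levels measured by qRT-PCR, normalized to three housekeeping genes (ACTB, GAPDH, POLR2A), after 48 h chemical exposure of HepaRG cells. Duplicate eight-point half-log series from 100 uM in 0.5% DMSO; gain or loss fitted against vehicle.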

Measured: AC50

Sequence of Cytochrome P450 3A4 (Homo sapiens) (P08684 whole entry, looked up): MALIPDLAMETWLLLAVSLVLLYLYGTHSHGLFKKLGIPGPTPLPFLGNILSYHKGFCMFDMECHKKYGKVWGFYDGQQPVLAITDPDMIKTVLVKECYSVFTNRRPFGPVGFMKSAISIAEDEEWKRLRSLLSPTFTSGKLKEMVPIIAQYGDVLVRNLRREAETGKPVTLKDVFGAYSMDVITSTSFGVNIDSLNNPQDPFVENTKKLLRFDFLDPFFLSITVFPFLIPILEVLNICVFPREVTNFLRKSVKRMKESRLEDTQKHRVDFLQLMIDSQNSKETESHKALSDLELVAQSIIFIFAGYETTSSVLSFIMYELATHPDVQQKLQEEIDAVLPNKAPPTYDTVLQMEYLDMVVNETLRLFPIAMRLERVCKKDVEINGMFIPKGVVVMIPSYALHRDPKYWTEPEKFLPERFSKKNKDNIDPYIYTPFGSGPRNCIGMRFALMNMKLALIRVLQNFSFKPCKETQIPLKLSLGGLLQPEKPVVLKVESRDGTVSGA
Sequence of Hypoxia-inducible factor 1-alpha (Homo sapiens) (Q16665 whole entry, looked up): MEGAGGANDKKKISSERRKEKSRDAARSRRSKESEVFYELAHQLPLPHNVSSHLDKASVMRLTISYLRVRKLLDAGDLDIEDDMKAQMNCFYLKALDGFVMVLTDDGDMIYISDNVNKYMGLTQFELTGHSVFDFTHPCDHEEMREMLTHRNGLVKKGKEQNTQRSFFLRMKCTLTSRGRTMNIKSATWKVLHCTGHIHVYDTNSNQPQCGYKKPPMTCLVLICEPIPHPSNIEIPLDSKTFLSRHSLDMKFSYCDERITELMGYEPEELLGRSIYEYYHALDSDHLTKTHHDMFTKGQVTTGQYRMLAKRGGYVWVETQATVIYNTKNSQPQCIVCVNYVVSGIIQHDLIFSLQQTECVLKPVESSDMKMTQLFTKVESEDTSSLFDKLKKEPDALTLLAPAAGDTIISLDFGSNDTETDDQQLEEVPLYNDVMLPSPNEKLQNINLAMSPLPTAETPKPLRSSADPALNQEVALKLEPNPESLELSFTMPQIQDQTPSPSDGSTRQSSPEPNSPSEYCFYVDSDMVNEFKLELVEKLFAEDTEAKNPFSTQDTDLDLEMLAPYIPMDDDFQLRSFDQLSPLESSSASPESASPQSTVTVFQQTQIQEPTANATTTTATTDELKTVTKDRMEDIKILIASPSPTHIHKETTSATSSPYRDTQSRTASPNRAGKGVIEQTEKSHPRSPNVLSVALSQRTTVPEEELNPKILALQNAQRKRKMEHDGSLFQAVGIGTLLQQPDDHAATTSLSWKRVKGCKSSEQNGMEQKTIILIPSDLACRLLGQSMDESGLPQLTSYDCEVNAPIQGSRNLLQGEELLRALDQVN

Nc1cc2c3c(c1)C(c1ccccc1)=N[C@@H](NC(=O)c1cccnc1)C(=O)N3CC2
active: [1] 7.78 µM | [7] 50 µM | [8] 10.9 µM | [19] 11.8 µM
inactive: all other assays above

[N-]=[N+]=[N-]
active: [2] 76.4 µM | [5] 50 µM | [7] 77.6 µM | [8] 50 µM | [10] 79.3 µM | [12] 78.1 µM | [13] 95 µM | [17] 77 µM | [19] 68.6 µM
inactive: all other assays above

CCN(CC)c1ccccc1
inactive: all assays above

CCC(C)(C)c1ccc(O)cc1
inactive: all assays above

CCC1(c2ccccc2)C(=O)N=C(O)NC1=O (stereo not given)
active: [1] 50 µM
inactive: all other assays above

CCOS(=O)(=O)OCC
inactive: all assays above

CCCCc1ccccc1
inactive: all assays above
